# JMJD2A Tudor: JMJD2A Tudor domain (human) inhibition; O75164; 4.4% of 390,000 active; AlphaScreen JMJD2A-Tudor / H3K4me3 peptide binding; Potency, µM (highest dose often 114 µM), for inactives: at the top dose activity change, negative = inhibition, usual class: inhibitors; also: potency is read from the fitted curve at half-maximal effect; % is scaled to controls: 0 for no effect and ±100 for the full control effect; nearly all actives have a fitted effect of over 50% in size
# BAZ2B block: inhibitors of human BAZ2B bromodomain; AID 504333; 4.4% of 360,000 active; AlphaScreen BAZ2B-H3K14Ac peptide displacement; Q9UIF8; Potency, µM (top dose mostly 114 µM), for inactives: top-dose activity change, negative = inhibition, hits mostly inhibitors; also: potency is read from the fitted curve at half-maximal effect; % is scaled to controls: 0 for no effect and ±100 for the full control effect; nearly all actives have a fitted effect of over 60% in size
#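 Complex of BAZ2B and biotin-H3K14Ac (50 nM apiece) forms over 30 min at RT, then faces library compounds up to 110 uM for another 30 min; AlphaScreen beads added, 20 min dark incubation, luminescence read.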
# G9a block: blocks human histone lysine methyltransferase G9a | Q96KQ7 | Potency, µM (titrated, usually from 102 µM), inactives show at the highest dose activity, negative = inhibition, actives largely listed as inhibitors | G9a H3K9 monomethylation, AlphaScreen, 2 h | 8.8% of 350,000 active; also: potency is read from the fitted curve at half-maximal effect; % is scaled to controls: 0 for no effect and ±100 for the full control effect; nearly all actives have a fitted effect of over 75% in size
#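 Compounds were preincubated with 20 nM G9a for 15 min, after which biotinylated H3K9 peptide (500 nM) and SAM (20 uM) started a 2 h room-temperature reaction. Monomethylated product was quantified by antibody-based AlphaScreen chemiluminescence.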
# L3MBTL1 inh: L3MBTL1 (human) inhibition. AlphaScreen L3MBTL1–H3K9me1 peptide binding. Potency, µM (highest dose often 57.1 µM), for the others: at the highest dose activity, negative = inhibition, actives largely listed as inhibitors. 0.66% of 230,000 active. AID 485360; also: potency is read from the fitted curve at half-maximal effect; % is scaled to controls: 0 for no effect and ±100 for the full control effect; nearly all actives have a fitted effect of over 60% in size
#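 Read-out is AlphaScreen signal from streptavidin donor and nickel chelate acceptor beads (10 ug/mL final each) bridging L3MBTL1 (50 nM) and biotinylated K9-monomethylated H3(1-15) peptide (75 nM), after 30 min compound exposure at room temperature.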
# PI5P4K alpha inh: blocks human PI5P4K alpha kinase activity | max response, % | PI5P4Kalpha enzyme, ADP-Glo luminescence, 60 min; stronger effect = lower value | P48426 | 1.2% of 330,000 active; active = max response of -50% or lower; inconclusive = between -30% and -50%; inactive = -30% or higher; also: value at the top dose of about 77 µM; % is scaled to controls: 0 for no effect and ±100 for the full control effect
#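 Luminescence from ADP-Glo served as readout of PI5P4Kalpha activity in a qHTS format. Reaction: enzyme, substrate, compound, ATP at 5 microM final, 60 min at RT.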
# HP1b chromo inh: HP1-beta chromodomain-methylated histone interaction inhibition; AlphaScreen HP1-beta / biotin-H3K9me3 peptide binding; Potency, µM (titrated, usually from 114 µM), for inactives: at the top dose activity change, negative = inhibition, usual class: inhibitors; 0.56% of 390,000 active; AID 540317; also: potency is read from the fitted curve at half-maximal effect; nearly all actives have a fitted effect of over 70% in size
#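 HP1-beta protein (50 nM final) preincubated 30 min at room temperature with biotinylated H3(1-18)K9me3 peptide (50 nM) in PBS pH 7.4, 0.01% Tween-20, then compound added for 30 min. AlphaScreen streptavidin donor/nickel chelate acceptor beads (10 ug/mL final), 30 min dark, luminescence read.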
# * = called active by the depositor; ? = inconclusive; · = no result given; [ ] = dose if it differs, or a comment. Rows were chosen to be rich in hits. Some 11% of all compounds tested hit in one or more screens of this group. Unless noted, calls follow the shape of the dose curve; as a rule, active = well fitted inhibition curve with a large enough effect; inconclusive = small, poorly fitted or top-dose-only effect; inactive = no such curve, though single readings can be large or run the other way.
SMILES,JMJD2A Tudor,BAZ2B block,G9a block,L3MBTL1 inh,PI5P4K alpha inh,HP1b chromo inh
CCOc1ccc(CCNC(=O)c2ccc(CSCc3ccccc3C)o2)cc1OCC,-22.6%,12.6%,?,·,·,41.0%
Cn1c(=O)n(C)c2cc(N3CCOCC3)c(NS(=O)(=O)c3cccc(C#N)c3)cc21,50.1µM*,22.4µM*,6.31µM*,·,·,?
COc1cc(NS(=O)(=O)c2ccc(NC(=O)c3ccc(Cl)cc3Cl)cc2)nc(OC)n1,-18.3%,0.9%,-39.7%[59 µM],·,·,28.5%
CCOC(=O)C1CCN(C(=O)CS(=O)Cc2nc(-c3ccc(C)cc3)oc2C)CC1 (stereo not given),-13.9%,3.0%,28.2µM*,7.1%,-12.4,18.0%
Cc1cc2nnc(SCc3ccc(F)cc3)n2c2ccccc12,-18.3%,0.0%,-8.7%[59 µM],·,·,28.4%
COc1ccc(O)c(/C=N/NC(=S)Nc2cccnc2)c1,25.1µM*,·,?,11.2µM*,-18.4,10.1%
CC[n+]1c(/C=C2/C=C(C)CC(C)(C)C2)sc2ccc(OC)cc21,50.1µM*,56.2µM*,-37.3%[12.7 µM],-0.6%,?,20µM*
Cc1ccc(CNC(=O)C2CCN(S(=O)(=O)c3ccc4c(c3)oc(=O)n4C)CC2)cc1,-7.9%,-2.0%,?,·,·,37.5%
CCNC(=S)/N=C(\N)Nc1nc(C)c2cc(C)ccc2n1,?,11.2µM*,?,-4.9%,8.7,12.3%
CCN1CCC(N2CCN(c3ccc(Cl)cc3)CC2)CC1,-4.1%,-5.2%,2.3%[59 µM],4.2%,0.6,19.2%
CCn1c(=O)cc(OCC(=O)N(C)c2ccc(OC)cc2)c2ccccc21,-10.1%,89.1µM*,-12.8%[59 µM],·,·,16.4%
COC(=O)c1sc(=S)sc1C(=O)OC,?,-37.9%,28.2µM*,1.3%,·,?
O=[S+]([O-])(c1ccc2c(c1)OCCO2)N1CCN([S+](=O)([O-])c2c(F)cc(F)cc2Br)CC1,-24.0%,·,·,·,·,·
CCc1ccc(-n2c(=O)c3c4c(sc3n(CC(=O)c3ccc(Br)cc3)c2=O)CCC4)cc1,-20.8%,-4.6%,-30.8%[59 µM],·,·,18.2%
CCN(CC)c1ccc(/C=N/NC(=O)Cc2cccs2)cc1,?,?,?,-12.5%,-9.3,-26.3%
O=C(CSc1nc2cc(Cl)ccc2s1)N1CCN(C(=O)c2ccco2)CC1,-19.9%,-9.1%,44.7µM*,-3.0%,-11.0,20.1%
COc1ccccc1CNC(=O)c1sc2nc3n(c(=O)c2c1C)CCC3,-14.1%,-26.4%,-0.9%[59 µM],·,·,40.4%
COc1ccc2ccccc2c1/C=N/NC(=O)c1sc(N)c(C#N)c1C,-10.3%,4.9%,15.9%[59 µM],1.6%,-76.2*,30.8%
O=C(O)CC(CCc1ccccc1)OC1OC(CO)C(O)C(O)C1O (stereo not given),8.91µM*,?,?,·,-68.0*,?
N[C@H](C(=O)O)[C@@H]1[C@@H](C(=O)O)C1(F)F,·,·,31.3%[59 µM],·,·,·
NS(=O)(=O)c1ccc(NC(=O)c2cccc3ccccc23)cc1,-3.6%,?,64.4%,-1.3%,-1.7,21.8%
CCN(c1ccccc1)S(=O)(=O)c1ccc(Oc2ccccc2C(C)=O)nc1,11.0%,·,·,1.7%,0.2,42.5%
CCN(CCNC(=O)C1CCN(Cc2nc(-c3cccc(Cl)c3)oc2C)CC1)c1ccccc1,39.8µM*,39.8µM*,?,-40.0%,26.8,?
CCOc1ccc(NC(=O)CC(NCc2ccccn2)C(=O)O)cc1 (stereo not given),11.2µM*,1.41µM*,?,·,5.3,41.8%
Cc1ccccc1/C=N/NC(=O)Cn1cnc([N+](=O)[O-])n1,-1.8%,?,-2.5%,·,0.9,23.6%
SMILES,JMJD2A Tudor,BAZ2B block,G9a block,L3MBTL1 inh,PI5P4K alpha inh,HP1b chromo inh
Cc1cccc2sc(NNC(=O)c3ccc4c(c3)OCCO4)nc12,?,?,10µM*,-26.4%,-1.5,5.7%
Cc1ccc(S(=O)(=O)c2cn(CC(=O)Nc3ccc4c(c3)OCO4)c3ccc(C)cc3c2=O)cc1,-27.8%,-37.4%,?,·,·,9.6%
Cc1ccc(OCCCN(C)C)c(Br)c1,3.16µM*,79.4µM*,?,-6.5%,-6.3,?
CC(C)(C)NCC(O)COc1ccc(NC(=O)NC2CCCCC2)cc1 (stereo not given),·,·,-37.0%[12.7 µM],·,·,·
Oc1c(Cl)cc(Oc2cc(Cl)c(O)c(CN3CCOCC3)c2)cc1CN1CCOCC1,?,·,·,·,1.7,?
Cc1ccccc1OCC(=O)NN1C(=O)C2C3C=CC(O3)C2C1=O (stereo not given),-17.4%,-17.0%,?,2.5%[11.4 µM],-1.9,-2.2%
CCCOc1cccc(C2/C(=C(/O)c3ccncc3)C(=O)C(=O)N2CCCN(C)C)c1 (stereo not given),·,-23.0%,-37.7%[12.7 µM],·,·,·
Oc1ccc(Nc2nc(-c3ccccc3)nc3ccccc23)cc1,-26.4%,?,-0.7%,·,-0.7,3.4%
CCN1CCN(CCNC(=O)c2ccc(/C=C3\Sc4ccccc4N(Cc4ccccc4F)C3=O)cc2)CC1,56.2µM*,?,50.1µM*,-15.9%,-7.0,6.7%
CCN(C(=O)Cn1c(=O)n(Cc2ccc3c(c2)OCO3)c(=O)c2ccc(C(=O)NC3CCCCC3)cc21)c1cccc(C)c1,-11.0%,·,-3.9%[59 µM],·,·,40.7%
O=C(/C=C/c1ccco1)Nc1ccc(Cl)c(-c2nc3cc(Cl)ccc3o2)c1,-13.1%,-12.8%,-32.6%[59 µM],·,·,22.2%
Cc1ccc2c(c1C)NC(=O)CC2c1ccc(Cl)cc1Cl (stereo not given),-22.3%,-11.9%,7.5%[59 µM],·,·,8.3%
CCCN1CCN(CCCNC(=O)c2cnn(-c3ccc(F)cc3)c2-n2cccc2)CC1,-14.1%,-4.6%,-3.0%[59 µM],·,·,9.1%
O=C(O)c1cccc(NC(=O)c2ccc(N3C(=O)c4ccc(C(=O)Nc5cccc(C(=O)O)c5)cc4C3=O)cc2)c1,-14.8%,-12.2%,0.7%,·,-50.7*,29.7%
Cc1ccc(NC(=O)Cc2csc(C)n2)c(C)c1,-10.4%,3.0%,10.4%[59 µM],·,·,25.5%
O=C(COC(=O)c1ccccc1[N+](=O)[O-])Nc1cc(S(=O)(=O)N2CCOCC2)ccc1N1CCCC1,-22.5%,-15.7%,-10.6%,1.4%,0.9,13.0%
NC(=S)NNc1cccc(Cl)c1,?,-1.7%,8.91µM*,·,-3.7,28.9%
C=CCn1c(=O)c(CCC(=O)Nc2ccc(N3CCOCC3)cc2)nc2cc(C(F)(F)F)ccc21,35.5µM*,-7.8%,·,·,-53.2*,-21.2%
CCOc1ccc(CN2C(=O)c3ccccc3Sc3ccc(C(=O)NCCCN4CCOCC4)cc32)cc1,-33.3%,79.4µM*,-37.2%[59 µM],·,-2.1,-4.4%
O=C(NC(NC1CCS(=O)(=O)C1)C(=O)c1cccs1)c1ccccc1 (stereo not given),-15.4%,-6.3%,5.8%[12.7 µM],-10.3%,-6.3,28.1%
Cn1c(=O)c2c(n(Cc3ccccc3)c1=O)NC(=O)C2CC(=O)O (stereo not given),-6.3%,-3.6%,44.7µM*,·,-3.8,49.6%

# Screens deposited in PubChem BioAssay by National Center for Advancing Translational Sciences (NCATS).
